Results: PubChem BioAssay
The list shows a part of the results. The source made the active and inactive calls.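 How the source made its calls, unless noted: active means mean inhibition above about 50% in the one-dose retest (limit read from the data); inactive means the rest.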

Assays:
[1] = PERK-eIF2a-CHOP pathway stimulators, retested – cell-based, CHO-CHOP luciferase reporter, single concentration, confirmation (AID 463112; in the data active means activation above about 33%;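 further: 0% = DMSO wells and 100% = tunicamycin 10 µg/mL wells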); conditions: CHO-CHOP cells, CHOP-luciferase reporter luminescence; at 10 µM; stronger effect = higher value; percent of tunicamycin response, DMSO as zero
[2] = target: Sentrin-specific protease 8 (Homo sapiens) (UniProt Q96LD8); experiment: human SENP8 peptidase blockers, hit retest – biochemical, luminescence, single concentration, confirmation (AID 488912;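 active means mean inhibition across replicates above about 50%, limit read from the data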); conditions: Recombinant SENP8, Z-RLRGG-aminoluciferin luminescence, 60 min; at 12.5 µM; stronger effect = higher value
Chain of Sentrin-specific protease 8 (Homo sapiens) (Q96LD8 whole entry, looked up, the tested form may be a part): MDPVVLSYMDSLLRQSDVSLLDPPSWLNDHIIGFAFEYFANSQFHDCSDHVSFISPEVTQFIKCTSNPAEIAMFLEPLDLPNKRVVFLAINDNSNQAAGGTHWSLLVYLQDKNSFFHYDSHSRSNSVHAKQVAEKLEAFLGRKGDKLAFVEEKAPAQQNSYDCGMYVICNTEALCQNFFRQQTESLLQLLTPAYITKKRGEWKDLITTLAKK

[3] = target: Sentrin-specific protease 6 (Homo sapiens) (UniProt Q9GZR1); experiment: inhibition of human SENP6 catalytic domain – biochemical, luminescence, single concentration, confirmation (AID 488915); conditions: recombinant SENP6, Z-RLRGG-aminoluciferin luminescence; at 12.5 µM; stronger effect = higher value
Chain of Sentrin-specific protease 6 (Homo sapiens) (Q9GZR1 628-1112 limits assumed): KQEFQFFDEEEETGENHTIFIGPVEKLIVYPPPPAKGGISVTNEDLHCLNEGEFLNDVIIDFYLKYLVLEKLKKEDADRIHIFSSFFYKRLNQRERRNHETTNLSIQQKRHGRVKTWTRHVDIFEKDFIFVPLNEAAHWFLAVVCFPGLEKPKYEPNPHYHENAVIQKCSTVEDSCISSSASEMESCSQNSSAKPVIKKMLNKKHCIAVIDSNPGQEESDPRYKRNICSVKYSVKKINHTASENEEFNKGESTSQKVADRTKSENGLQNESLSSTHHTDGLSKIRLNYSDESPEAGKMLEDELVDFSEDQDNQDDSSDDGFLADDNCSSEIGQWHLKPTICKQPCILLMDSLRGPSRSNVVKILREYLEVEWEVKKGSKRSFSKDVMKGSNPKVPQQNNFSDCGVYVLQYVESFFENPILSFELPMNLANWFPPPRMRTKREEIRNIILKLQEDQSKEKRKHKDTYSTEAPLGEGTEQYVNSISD

[4] = target: Sentrin-specific protease 7 (Homo sapiens) (UniProt Q9BQF6); experiment: human SENP7 peptidase blockers, hit retest – biochemical, luminescence, single concentration, confirmation (AID 488917); conditions: recombinant SENP7, Z-RLRGG-aminoluciferin luminescence, 40 min; at 12.5 µM; stronger effect = higher value
Chain of Sentrin-specific protease 7 (Homo sapiens) (Q9BQF6 706-1050 limits assumed): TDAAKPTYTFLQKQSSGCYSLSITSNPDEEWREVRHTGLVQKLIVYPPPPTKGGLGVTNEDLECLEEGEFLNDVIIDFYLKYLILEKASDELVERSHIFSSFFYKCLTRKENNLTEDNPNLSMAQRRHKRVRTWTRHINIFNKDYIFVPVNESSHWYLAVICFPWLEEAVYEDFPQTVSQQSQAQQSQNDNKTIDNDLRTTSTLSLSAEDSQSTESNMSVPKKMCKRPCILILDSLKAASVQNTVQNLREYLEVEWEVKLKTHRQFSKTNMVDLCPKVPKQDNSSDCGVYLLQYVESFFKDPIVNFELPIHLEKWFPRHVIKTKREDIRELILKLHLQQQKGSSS

[5] = target: Caspase-3 (Homo sapiens) (UniProt P42574); experiment: human caspase-3 activity blockade, out-of-family – biochemical, single concentration, selectivity assay for SENP inhibitor project, confirmation (AID 488918;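 active means mean inhibition above about 50%, limit read from the data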;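 further: plate controls were enzyme with DMSO for no effect and wells without caspase-3 for full effect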); conditions: purified caspase-3, Z-DEVD-aminoluciferin luminescence, 60 min; at 12.5 µM; stronger effect = higher value
Chain of Caspase-3 (Homo sapiens) (P42574 28-227 limits assumed): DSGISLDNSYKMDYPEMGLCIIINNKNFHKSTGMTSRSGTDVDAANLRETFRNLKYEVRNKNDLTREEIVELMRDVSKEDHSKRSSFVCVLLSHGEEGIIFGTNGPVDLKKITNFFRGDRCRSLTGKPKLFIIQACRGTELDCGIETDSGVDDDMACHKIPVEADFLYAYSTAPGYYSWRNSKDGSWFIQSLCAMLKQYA

[6] = Ultra-Glo luciferase signal interference – biochemical, single concentration, SENP8 reaction pre-completed, artefact control for SENP inhibitor project, confirmation (AID 488919;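 active means mean inhibition above about 50% when retested at one dose, limit read from the data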;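 further: plate controls were DMSO wells with completed reaction for no effect and substrate without enzyme for full effect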); conditions: Pre-incubated SENP8/Z-RLRGG-aminoluciferin, luciferase luminescence interference; at 12.5 µM; stronger effect = higher value
[7] = target: Protein Mdm4 (Homo sapiens) + E3 ubiquitin-protein ligase Mdm2 (Homo sapiens) (UniProt O15151+Q00987); experiment: human Mdm2/MdmX binding disruption – cell-based, luminescence, single concentration, set 2, confirmation (AID 504601;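 active means mean inhibition of the luminescence signal across two replicates at or above 26 percent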); conditions: SaOS-2 split-luciferase Mdm2/MdmX complementation, at 8 µM, stronger effect = higher value
Chain of Protein Mdm4 (Homo sapiens) + E3 ubiquitin-protein ligase Mdm2 (Homo sapiens) (O15151 whole entry, looked up): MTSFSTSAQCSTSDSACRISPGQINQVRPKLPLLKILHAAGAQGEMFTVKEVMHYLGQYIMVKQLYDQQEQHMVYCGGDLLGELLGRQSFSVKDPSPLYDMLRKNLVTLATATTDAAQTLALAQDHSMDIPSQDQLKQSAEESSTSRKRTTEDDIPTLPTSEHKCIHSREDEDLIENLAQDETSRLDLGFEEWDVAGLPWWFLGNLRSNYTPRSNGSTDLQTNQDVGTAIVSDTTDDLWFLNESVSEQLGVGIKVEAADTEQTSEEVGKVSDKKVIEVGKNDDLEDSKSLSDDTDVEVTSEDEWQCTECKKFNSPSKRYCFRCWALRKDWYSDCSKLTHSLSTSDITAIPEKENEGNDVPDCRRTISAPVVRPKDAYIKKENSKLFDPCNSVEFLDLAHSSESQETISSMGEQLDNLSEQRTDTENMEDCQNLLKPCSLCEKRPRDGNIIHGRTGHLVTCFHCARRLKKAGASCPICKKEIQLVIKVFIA
Chain of Protein Mdm4 (Homo sapiens) + E3 ubiquitin-protein ligase Mdm2 (Homo sapiens) (Q00987 whole entry, looked up): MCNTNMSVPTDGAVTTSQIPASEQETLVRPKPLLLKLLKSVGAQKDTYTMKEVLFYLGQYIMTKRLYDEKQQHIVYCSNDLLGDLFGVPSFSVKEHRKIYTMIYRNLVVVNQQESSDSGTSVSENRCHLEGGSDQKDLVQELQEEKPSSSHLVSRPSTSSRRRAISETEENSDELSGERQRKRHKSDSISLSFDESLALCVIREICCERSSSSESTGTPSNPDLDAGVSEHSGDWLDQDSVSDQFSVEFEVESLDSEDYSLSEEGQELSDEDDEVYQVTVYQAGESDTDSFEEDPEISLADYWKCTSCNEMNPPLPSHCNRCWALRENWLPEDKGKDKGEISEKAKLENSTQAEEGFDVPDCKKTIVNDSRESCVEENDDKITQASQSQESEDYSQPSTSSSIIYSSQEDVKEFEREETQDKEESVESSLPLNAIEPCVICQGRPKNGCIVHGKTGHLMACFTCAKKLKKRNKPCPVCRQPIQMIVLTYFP

[8] = NF-kB reporter suppression in CF airway cells – cell-based, GFP fluorescence, single concentration, confirmation (AID 602472; in the data active means inhibition above about 40%;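 further: stimulus PAF is a Pseudomonas aeruginosa filtrate and not platelet activating factor; plate controls were DMSO wells with stimulus for no effect and unstimulated DMSO wells for full effect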); conditions: KKLEB CF airway cells, PAF-induced NF-kB-GFP fluorescence, overnight; at 5 µM; stronger effect = higher value
[9] = HIF-2a driven luciferase blockers, single dose – luminescence, 786-0 RCC cells, confirmation (AID 651580;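 active means mean inhibition across four replicates of at least 40 percent at the single tested concentration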); conditions: HIF-2a luciferase reporter luminescence, overnight, at 18.8 µM, stronger effect = higher value
[10] = HIF-1a luciferase reporter signal reduction – MiaPaCa-2 cells, single concentration, counter-screen for HIF-2a inhibitor project, confirmation (AID 651589;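 active means mean inhibition of the reporter signal across four replicates at the single tested dose of 50% or more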); conditions: MiaPaCa-2 HIF-1a luciferase reporter, desferoxamine, overnight; at 18.8 µM; stronger effect = higher value
[11] = NFkB reporter suppression in cystic fibrosis bronchial cells – cell-based, uHTS hits, panel, cytotoxicity readout, dose response (AID 624344); conditions: CF bronchial epithelial cells, PAF-induced NFkB reporter inhibition, with PAF, run 1; at 79 µM (top of the series) unless noted
[12] = as above; conditions: CF bronchial epithelial cells, PAF-induced NFkB reporter inhibition, with PAF, run 2; at 79 µM (top of the series) unless noted
[13] = Brca1-Bard1 BiLC signal decrease – luminescence, single concentration, counter-screen for Mdm2/MdmX interaction inhibitor project, confirmation (AID 504668; call rule not given here); conditions: Brca1/Bard1 bimolecular luciferase complementation counterscreen, at 8 µM, stronger effect = higher value

In the case of `Cc1cc(N/N=C\c2ccc(Br)cc2)nc(-n2nc(C)cc2C)n1`, the activation [1] is reported as 12.3% (inactive).

For `CC(=O)/C(=N\Nc1ccc(Cl)cc1Cl)Sc1cccc2cccnc12`, the activation [1] was 184% (active).

For `Cc1cccc(Nc2nc3c(S(=O)(=O)c4ccccc4)nnn3c3ccccc23)c1C`, the activation [1] was 128% (active).

For `O=C(N/N=C\c1cc2c(cc1Cl)OCO2)c1ccc(Br)s1`, the activation [1] was 50.2% (active).

For `COc1cccc2sc(Nc3nc(C)c(C(C)=O)s3)nc12`, the activation [1] was 58.5% (active), the inhibition [2] was 51.3% (active) and the inhibition [3] was 47.9% (inactive). For the same compound, the inhibition [4] was 83.9% (active), the inhibition [5] was 56.6% (active) and the inhibition [6] was 72.3% (active).

With `N#Cc1cccc(NC(=O)COC(=O)c2ccccc2C(=O)c2ccc(Cl)c([N+](=O)[O-])c2)c1` the activation [1] was 26.1% (inactive), the inhibition [7] was 103% (active) and the inhibition [8] was 108% (active). For the same compound, the inhibition [9] was 55.9% (active), the inhibition [10] was 108% (active) and the inhibition [11] was 103%. The inhibition [12] was 111%.

For `CC1(C)CCSC(/C=C/c2ccccc2)=N1`, the activation [1] was 68% (active), the inhibition [13] was 30.5% (active) and the inhibition [8] was -24.9% (inactive).

For `O=C1Nc2ccc(Br)cc2/C1=N/N=C/C1=C(N2CCOCC2)C(=C\c2ccccc2)/CC1`, the activation [1] was 53.4% (active).

For `COc1ccc(C(=O)NCC(=O)N/N=C/c2ccc([N+](=O)[O-])o2)cc1OC`, the activation [1] was 35.6% (active).

In the case of `CCOc1ccc2nc(Cl)c(C3CC(c4ccccc4)=NN3C(=O)c3cccs3)cc2c1` (stereo not drawn), the activation [1] is reported as -1.15% (inactive).

In the case of `CC(C)(C)Nc1nc(-c2ccccn2)nc2ccccc12`, the activation [1] is reported as 20.4% (inactive) and the inhibition [13] is reported as 23.3% (active).

For `Oc1c(CN2CCN(c3ccc(F)cc3)CC2)cc(Cl)c2cccnc12`, the activation [1] was 196% (active) and the inhibition [13] was 25.7% (active).

With `Cc1c(NC(=O)CSc2cccc3cccnc23)c(=O)n(-c2ccccc2)n1C` the activation [1] was 123% (active).

For `O=C1CC(c2cccc(Cl)c2)CC(O)=C1C=Nc1ccccc1` (stereo not drawn), the activation [1] was 70.8% (active).

In the case of `COc1ccc(-c2cc(C(F)(F)F)nc(S(C)(=O)=O)n2)cc1OC`, the activation [1] is reported as 210% (active) and the inhibition [13] is reported as 24.3% (active).

In the case of `COc1ccc(C(C[N+](=O)[O-])n2nc(C)cc2C)cc1` (stereo not drawn), the activation [1] is reported as 60% (active).

In the case of `O=C(CSc1cccc2cccnc12)N/N=C/c1cccnc1`, the activation [1] is reported as 265% (active).

With `CCOC(=O)c1cnc(Nc2nc3ccccc3o2)nc1CSC(=S)N1CCCCC1` the activation [1] was 92.7% (active).

In the case of `CC1CC2=C(CC1/C=N/NC(N)=S)C(C)(C)CCC2` (stereo not drawn), the activation [1] is reported as 29.4% (inactive).

In the case of `COc1ccc2c(c1OC)C(=O)OC2Nc1nc(-c2ccccc2)cs1` (stereo not drawn), the activation [1] is reported as 29.9% (inactive), the inhibition [7] is reported as 103% (active) and the inhibition [8] is reported as 106% (active). For the same compound, the inhibition [9] was 26% (inactive), the inhibition [10] was 105% (active) and the inhibition [11] was 109%. For the same compound, the inhibition [12] was 103%.

In the case of `CCCOC1CCCN(Cc2cn(C)nc2-c2ccccc2F)C1` (stereo not drawn), the activation [1] is reported as -0.8% (inactive).

In the case of `Nc1nc(CC(=O)CSc2ccc(Cl)cc2)nc(Nc2ccc(F)cc2)n1`, the activation [1] is reported as 40% (active) and the inhibition [13] is reported as 29.2% (active).

In the case of `CCOC(=O)c1cccc(NC(=O)c2ccc(F)cc2F)c1`, the inhibition [2] is reported as 54% (active), the inhibition [3] is reported as 48.2% (inactive) and the inhibition [4] is reported as 75.9% (active). The inhibition [5] was 67.9% (active) and the inhibition [6] was 59.7% (active).

With `O=C(OC1CCOC1=O)c1ccc(-c2nc3ccccc3s2)s1` (stereo not drawn) the inhibition [2] was 92.5% (active), the inhibition [3] was 95.8% (active) and the inhibition [4] was 100% (active). The inhibition [5] was 96.3% (active) and the inhibition [6] was 83.8% (active).

In the case of `CN(CC(=O)Nc1ccc(Cl)cc1)C(=O)CNC(=O)c1ccc2ccccc2c1`, the inhibition [2] is reported as 15.1% (inactive), the inhibition [3] is reported as 12.3% (inactive) and the inhibition [4] is reported as 66.3% (active). The inhibition [5] was 21.6% (inactive) and the inhibition [6] was 1.1% (inactive).

For `Fc1ccccc1-c1cc2cc3c(cc2cn1)OCO3`, the inhibition [2] was 49.5% (inactive), the inhibition [3] was 79.9% (active) and the inhibition [4] was 79.1% (active). The inhibition [5] was 51.6% (active) and the inhibition [6] was 7.4% (inactive).

For `O=C(CCl)Nc1cccc(CP(=O)(c2ccccc2)c2ccccc2)c1`, the activation [1] was 34% (active), the inhibition [13] was 27.6% (active) and the inhibition [8] was -20.6% (inactive). For the same compound, the inhibition [9] was 22.9% (inactive) and the inhibition [10] was 51.3% (active).

In the case of `O=c1c2c(nc3cc(-c4cccc(Cl)c4)[nH]n13)CCCC2`, the inhibition [2] is reported as -9.4% (inactive), the inhibition [3] is reported as 0% (inactive) and the inhibition [4] is reported as 21.5% (inactive). For the same compound, the inhibition [5] was 41.6% (inactive) and the inhibition [6] was -4.6% (inactive).

With `CC(=O)Oc1ccc2c(=O)oc(-c3ccc([N+](=O)[O-])cc3)nc2c1` the inhibition [2] was -6.1% (inactive), the inhibition [3] was -1.5% (inactive) and the inhibition [4] was -2.9% (inactive). For the same compound, the inhibition [5] was -2.9% (inactive) and the inhibition [6] was -4.7% (inactive).

For `c1ccc(CN=C2Nc3ccccc3CS2)nc1`, the inhibition [2] was 48.6% (inactive), the inhibition [3] was 41.9% (inactive) and the inhibition [4] was 74.7% (active). The inhibition [5] was 76.5% (active) and the inhibition [6] was 57.5% (active).

With `O=C(COc1ccc2oc3c(c2c1)CCCC3)Nc1ccccn1` the inhibition [2] was 4.9% (inactive), the inhibition [3] was 12.8% (inactive) and the inhibition [4] was 11.9% (inactive). For the same compound, the inhibition [5] was 24.7% (inactive) and the inhibition [6] was 4.6% (inactive).

For `Cc1ccc(NC(=O)c2sccc2C)cc1[N+](=O)[O-]`, the inhibition [2] was 78% (active), the inhibition [3] was 77.5% (active) and the inhibition [4] was 95.7% (active). The inhibition [5] was 81% (active) and the inhibition [6] was 82.6% (active).

For `O=C(/C(=C/c1cccc(Cl)c1)c1nc2ccccc2[nH]1)c1ccccc1`, the activation [1] was 115% (active), the inhibition [9] was 26.3% (inactive) and the inhibition [10] was 105% (active).

In the case of `COC(=O)c1sc(NC(=O)c2ccc(OC)cc2OC)nc1C`, the inhibition [2] is reported as 56.9% (active), the inhibition [3] is reported as 34.4% (inactive) and the inhibition [4] is reported as 22.1% (inactive). For the same compound, the inhibition [5] was 66.4% (active) and the inhibition [6] was -5.6% (inactive).

With `O=C(OCC(=O)N1CCN(c2ccccc2)CC1)c1ccc([N+](=O)[O-])s1` the inhibition [2] was 64.2% (active), the inhibition [3] was 80.9% (active) and the inhibition [4] was 25.4% (inactive). The inhibition [5] was 8.3% (inactive) and the inhibition [6] was -3.3% (inactive).
